Measured values taken from PubChem BioAssay AID1794844 (National Center for Advancing Translational Sciences (NCATS), 2023).
Out of some 2,800 compounds screened, fewer than 10 were called active. Inconclusive results (about 7%) are left out. Calls come from the whole dose curve; as a rule, active = well fitted inhibition curve with a large enough effect; inconclusive = small, poorly fitted or top-dose-only effect; inactive = no such curve, though single readings can be large or run the other way. A selection follows. Entries that show only a call come without a potency.

Target: Metallo-beta-lactamase type 2 (Klebsiella pneumoniae) (UniProt C7C422)
Assay: qHTS to identify inhibitors of the New Delhi Metallo-beta-lactamase (NDM): Nitrocefin screen against the machine-based learning selections.
Details: NDM-1 enzyme, nitrocefin hydrolysis, absorbance 485 nm; series mostly up to 38.4 µM
Text: Assay Submitter (PI): James Inglese Ph.D., Patricia Dranchak Ph.D., Mahesh Aitha Ph.D. Assay Development and Screening Technology Laboratory (ADST) National Center for Advancing Translational Sciences (NCATS), Rockville, MD National Institute of Health (NIH), Bethesda, Maryland The metallo-beta-lactamases (MBL) are a main antibiotic resistance mechanism evolved by bacteria. There is an urgent clinical need for MBL inhibitors to mitigate this growing threat. To support a machine-based learning study, qHTS has been used to experimentally test inhibitors identified by prediction tools.
PROTOCOL TABLE (as described by Inglese et al., 2007) SEQUENCE No. (e.g., 1, 2, 3, etc.); […] (e.g., enzyme, Incubation, Reagent, etc.); VALUE; DESCRIPTION Primary Screen 1; NDM-1; 4 uL of 3 nM enzyme [2 nM final] in 50 mM HEPES (pH 7.0), 1 uM […], 0.01% Tween20; Use BioRaptr to dispense into two sets of Aurora black, clear bottom high base 1536-well plates 2; Compounds; 23 nL; Use Pin Tool (Wako) to transfer DMSO control and library compounds in DMSO 3; Incubate; >30 min 4a; Reagent; 2 uL of 50 uM nitrocefin [16.7 uM final] to one set of assay plates 4b; Reagent; 2 uL of 150 uM meropenem [50 uM final] to second set of assay plates 5a; Incubate; 15 min 5b; Incubate; 30 min 6a; Detector; Absorbance at 485 nm (bandwidth = 5 nm, 25 flashes/well) on Tecan Infinity 6b; Detector; Absorbance at 300 nm (bandwidth = 5 nm, 25 flashes/well) on Tecan Infinity NOTES (numbers refer to sequence above) 1; Column 1 of each plate received assay buffer without enzyme and columns 2-48 received enzyme for a final assay concentration of 2 nM. 2; Control plate contained DMSO in columns 1, 2, 3, and 4. 3; Compound interaction with enzyme. 4; Nitrocefin and meropenem substrates were prepared in the same assay buffer as step 1 for a final assay concentration of 16.7 uM and 50 uM, respectively, and added to all wells across respective sets of assay plates. 5; Default reader settings were applied for absorbance read at 485 nm (nitrocefin) or 300 nm (meropenem), bandwidth = 5 nm, 25 flashes/well. References: Inglese J, Shamu CE, Guy RK. 2007. Reporting data from high-throughput screening of small-molecule libraries. Nat Chem Biol. doi:10.1038/nchembio0807-438 Yasgar A, Shinn P, Jadhav A, Auld D, Michael S, Zheng W, Austin CP, Inglese J, Simeonov A. 2008. Compound Management for Quantitative High-Throughput Screening. J Lab Autom 13:79 - 89. doi:10.1016/j.jala.2007.12.004
Potency is the fitted concentration of half-maximal effect.

Chain of Metallo-beta-lactamase type 2 (Klebsiella pneumoniae) (C7C422 whole entry, looked up): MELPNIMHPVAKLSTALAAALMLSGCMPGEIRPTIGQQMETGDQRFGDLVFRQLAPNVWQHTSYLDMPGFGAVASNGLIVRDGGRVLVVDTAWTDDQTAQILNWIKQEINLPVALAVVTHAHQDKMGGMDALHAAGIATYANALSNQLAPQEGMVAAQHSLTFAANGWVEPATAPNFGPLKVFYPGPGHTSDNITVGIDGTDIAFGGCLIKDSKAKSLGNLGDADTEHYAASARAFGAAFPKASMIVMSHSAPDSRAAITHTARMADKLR

SMILES | Potency
COc1ccc(-c2cnc3[nH]cc(CC(=O)Nc4ccncc4)c3c2)cc1 | inactive
Cc1cccc(N(CC(=O)N[C@H]2CC[C@H]2NC2CCCC2)S(C)(=O)=O)c1 | inactive
C[C@@]1(O)CCN(c2ncccc2C(=O)c2nccs2)C[C@@H]1O | inactive
COC(=O)c1ccccc1NC(=O)Cn1cccc1-c1nc(-c2ccccc2)no1 | inactive
O=C(N[C@@H]1CCN(Cc2cccc3nonc23)C[C@H]1O)c1cccnc1 | inactive
CCn1cnnc1CC1CCN(C(=O)NC)C1 (centres undefined) | inactive
Cc1noc2c(N3CCOCC3)cc(-c3cccnc3)nc12 | inactive
O=C(NC1CC(=O)N(CCc2cccc(Cl)c2)C1)c1ccsc1 (centres undefined) | inactive
O=C(Nc1ccc([C@H]2OCC(=O)N(C3CCOCC3)[C@@H]2CO)cc1)c1cnccn1 | inactive
Cc1ccc2nc(C3CCCN(Cc4ccccc4)C3)[nH]c(=O)c2c1 (centres undefined) | inactive
CCc1ncc(C(=O)N2CCN(c3ccc(Cl)c(Cl)c3)CC2)cn1 | inactive
CC(C)C(=O)N[C@H]1[C@H](O)[C@H](O)C[C@@H]1c1cccnc1 | inactive
Cc1nc(C2CCCCN2C(=O)Cc2ccccc2)n[nH]1 (centres undefined) | inactive
COc1cccc(NC(=O)N[C@H](C)c2onc(-c3ccc(F)cc3)c2C(=O)O)c1 | inactive
Cc1ccccc1C1CCCN1Cc1ncccc1C(=O)O (centres undefined) | 13.4 µM (active)
Cc1ccc(C(=O)N2CCN(c3nnc4cccc(C)n34)CC2)cc1F | inactive
CC(C)(C)c1nnc([C@H]2CCN(Cc3ccco3)C2)o1 | inactive
O=C(Cc1c[nH]c2ncc(-c3cccc(Cl)c3)cc12)NCc1cccnc1 | inactive
CN(C)c1ccc(-c2nnnn2[C@H]2CO[C@H]3[C@@H]2OC[C@@H]3NS(=O)(=O)c2ccc3ccccc3c2)cc1 | inactive
O=C(c1ccoc1)N1CCCn2cc(-c3ccccc3)nc21 | inactive
c1cncc(-c2cnc([C@@H]3COCCN3Cc3ncc[nH]3)[nH]2)c1 | inactive
CNC(=O)[C@H]1C[C@H](Oc2cccnc2)CN1S(=O)(=O)c1ccc(OC)cc1 | inactive

SMILES | Potency
Cc1nc(C(=O)N2CCC(c3nnc(CN4CCCC4)n3C)CC2)cs1 | inactive
COc1nc(C)c(C(=O)N2CCC(c3[nH]ncc3-c3ccccc3)CC2)s1 | inactive
O=C(c1cccnc1)N1CC[C@H](c2nnc(Cc3ccccc3)o2)C1 | inactive
Cc1cncc(C(=O)N2CC[C@@H](c3ccc4ccccc4c3)[C@H](O)C2)c1 | inactive
COC(=O)[C@H](NC(=O)[C@@H]1C[C@@H](NC(=O)c2ccncc2)CCN1S(=O)(=O)c1ccc(OC)cc1)C(C)C | inactive
CCO[C@H]1C[C@@H](O)C12CCN(C(=O)c1cc(S(N)(=O)=O)ccc1F)CC2 | inactive
COCCNC(=O)[C@@H]1CCC[C@@H](NC(=O)C2CC2)CN(C)C(=O)C1 | inactive
CCC1=C(C(=O)OC)C(c2ccccc2OC)N2C(CC(=O)N3CC(C)OC(C)C3)=CSC2=N1 (centres undefined) | inactive
Cc1cnc(C(=O)N2CCCC(c3nc(-c4cccnc4)no3)CCNC(=O)CC2)cn1 (centres undefined) | inactive
COCCCNC(=O)N1CC(c2nc(CCOCC3CCOCC3)no2)C1 | inactive
CN1CC2(CCN(C(=O)c3ccccc3-c3nn[nH]n3)CC2)CC1C(=O)O (centres undefined) | 6.69 µM (active)
COC(=O)c1ccc2nc(C[C@@H]3C[C@@H](C(C)C)[C@H](CN(C)C)C=C3C)[nH]c2c1 | inactive
Cc1ccc(C)c(-c2cc(C(=O)N3CCCC3c3nncn3C(C)C)[nH]n2)c1 (centres undefined) | inactive
CC(=O)N1CC[C@H](c2nc3cc(C)ccc3o2)C1 | inactive
Cc1nc(CCC(=O)N2CCC(Cc3ccc(C(=O)O)cc3)C2)n[nH]1 (centres undefined) | inactive
O=C(O)CN1CCC[C@]2(C(=O)O)CN(Cc3cccc(O)c3)CC[C@@H]12 | 3.35 µM (active)
COCc1cc(C[C@@H]2CC[C@H](O)[C@@H](CNS(=O)(=O)c3ccccc3)O2)no1 | inactive
O=C(O)[C@]12CCCN[C@@H]1CCN(Cc1cnc(-c3ccccn3)nc1)C2 | inactive
Cc1cnc(C(=O)N2CCC(N3C(=O)C4(CCCC4)C3c3ccccc3)CC2)cn1 (centres undefined) | inactive
COc1ccc(OC)c(CN2CCC3(CC2)Nc2ccccc2NC3=O)c1 | inactive
CC1(C)CN(C(=O)c2ccccc2Oc2ccccc2)CC1(C)O (centres undefined) | inactive
CS(=O)(=O)N[C@H]1C[C@H]2C(=O)Nc3ccc(-c4ccc5c(c4)OCO5)cc3C(=O)N2C1 | inactive

SMILES | Potency
O=c1ncn(Cc2ccccc2)c2ccc(-c3ccc(O)c(F)c3)nc12 | inactive
NC(=O)CCNC(=O)C1=C[C@@H](NC(=O)c2cccs2)[C@@H](O)[C@H](O)C1 | inactive
CCN(CC)C(=O)C[C@@H]1c2nc(NC(=O)N3CCOCC3)sc2C[C@@H]2[C@](C)(CO)[C@H](O)CC[C@]21C | inactive
Cc1ccc(O)c(CN2CC[C@@H](c3ccc(F)cc3)[C@H](O)C2)c1 | inactive
CCN1CCN(C2(C(=O)NCCc3ccccc3)Cc3ccccc3C2)CC1 | inactive
CC1(C(=O)NCCc2ccccn2)CCc2cnc(NCc3ccccc3)nc21 (centres undefined) | inactive
Cc1cccc(C)c1-c1nc(C(=O)NCCc2ccc(Cl)cc2)n2ccccc12 | inactive
COCC(=O)N[C@H]1CO[C@H]2[C@@H]1OC[C@@H]2Nc1nccc(-c2cccc(C#N)c2)n1 | inactive
Nc1n[nH]c(CNc2cc(-c3ccc(F)cc3)nc3ccnn23)n1 | inactive
O=C(N[C@H]1[C@H](O)[C@H](O)C[C@@H]1c1cccnc1)c1ccccn1 | inactive
CC(C)C[C@@H]1N[C@H](C(=O)NCc2cccs2)Cc2c[nH]c3cccc1c23 | inactive
O=C1C(c2ccccc2)CC2(CCN(c3cnccn3)CC2)CN1C1CC1 (centres undefined) | inactive
Cc1c(CN2C[C@@H](COc3ccccc3)[C@H](C(N)=O)C2)cnn1C | inactive
O=C(Cc1ccccc1C(F)(F)F)N1CCC2(CC1)[C@H](O)C[C@@H]2O | inactive
N#Cc1cccc(CN2CCOC[C@H]2c2ncc(-c3ccccc3)[nH]2)c1 | inactive
CCNC(=O)O[C@@H]1CO[C@H]2[C@@H]1OC[C@@H]2NC(=S)Nc1ccc(N(C)C)cc1 | inactive
COc1cccc(Nc2cc3c(cn2)CN(Cc2cccnc2)CCN3)c1 | inactive
COc1ccc2c(c1)nc1n2[C@@H](CNC(=O)c2ccncc2)COC1 | inactive
CN1C(=O)CC(C(=O)O)C12CCN(C(=O)CCc1cccnc1)CC2 (centres undefined) | inactive
O=C(CCCc1ccccc1)N[C@@H]1CN(c2ccncn2)C[C@H]1CO | inactive
Cc1[nH]c2ccc(C(=O)N3CC[C@@](C)(O)[C@@H](O)C3)cc2c1C | inactive
Cn1ccc2c(C(=O)N[C@H](c3cccs3)C3CC(O)C3)cccc21 (some centres undefined) | inactive

SMILES | Potency
CCCNC(=O)NC[C@H]1O[C@@H]2C[C@@H](CC(=O)N3CCC(F)(F)C3)O[C@@H]2[C@@H]1O | inactive
CCOCCn1nc(C)cc1C(=O)N1C[C@@H](C)[C@](O)(C2CC2)C1 | inactive
O=C1CO[C@H]2CN(c3nccc(C(F)(F)F)n3)C[C@H]2N1Cc1ccc(F)cc1 | inactive
CN1CCCC1c1nc(C2CN(C(=O)c3ccsc3)C2)no1 (centres undefined) | inactive
Cc1cccc(Cl)c1NC(=O)N1CCC2(CC1)C(C(=O)O)CC(=O)N2C (centres undefined) | inactive
CC(O)c1cc2n(n1)CCN(C1CCN(C(=O)c3cnccn3)CC1)C2 (centres undefined) | inactive
COc1cccc(-c2cccc(CCOc3cnc4c(ccn4CC(=O)O)c3)c2)c1 | inactive
C[C@@H](c1ccccc1)N1C(=O)[C@@H]2CN(C(=O)c3ccco3)CCN2C1=O | inactive
Clc1cccc(-c2cnc([C@@H]3COCCN3Cc3cnc[nH]3)[nH]2)c1 | 13.7 µM (active)
O=C(c1ccccc1Cl)N1CCCC(c2nn(-c3ccccc3)c(=O)[nH]2)C1 (centres undefined) | inactive
CN(C)Cc1cn(C[C@H]2C[C@@H](NC(=O)c3nc4ccccc4s3)[C@H](O)[C@@H]2O)nn1 | inactive
Cc1nnc(-c2cc(N3CCN(c4ccccn4)CC3)ccn2)n1C1CCCCC1 | inactive
OC(c1cccc(C(F)(F)F)c1)c1nc(Nc2ccc(F)cc2)n[nH]1 (centres undefined) | inactive
COc1ccc(CN2CCOc3ccc(C(=O)NCc4ccc(C)cc4)cc3C2)c(OC)c1 | inactive
COc1ccc(C(=O)N2CC[C@@H](CC(=O)O)[C@@H](CCN3CCN(c4ccccn4)CC3)C2)cc1 | inactive
O=C(O)c1cccc(-c2n[nH]c3c2CC(=O)N(c2ccccc2)C3)c1 | inactive
COc1cc(CNC(=O)CCC2CCN(S(=O)(=O)c3ccccc3)CC2)cc(OC)c1 | inactive
CC(=O)N1CCN(C(=O)C[C@@H]2c3nc(NC(=O)C4CCCCC4)sc3C[C@@H]3[C@](C)(CO)[C@H](O)CC[C@]32C)CC1 | inactive
CCOC(=O)C[C@@H]1C[C@@H](C(C)C)[C@H](CNC(=O)c2ccc(C#N)cc2)C=C1C | inactive
O=C(Cc1c[nH]c2ncc(-c3ccccc3F)cc12)NCc1cccnc1 | inactive
C[C@@H](c1ccccc1)N1C(=O)[C@@H]2CN(C(=O)c3ccc(N(C)C)cc3)CCN2C1=O | inactive
COc1cc(=O)n2c(c1C(=O)NC1CCCCCC1)CCCC2 | inactive

SMILES | Potency
COC(=O)[C@@H](C)NC(=O)[C@H]1CN(C(=O)c2cccnc2)CCN1S(C)(=O)=O | inactive
O=C1Nc2cc(Cl)ccc2C(=O)N2CCN(C(=O)c3ccccc3)C[C@H]12 | inactive
COCCN1CCCC2(CCN(C(=O)c3ccccc3)C2)C1 (centres undefined) | inactive
O=C(Nc1cccc(C(F)(F)F)c1)N[C@H]1CO[C@H]2[C@@H]1OC[C@@H]2Nc1nccc(-c2ccc(-c3ccccc3)cc2)n1 | inactive
Cc1noc(C)c1S(=O)(=O)N1C[C@@H](C(N)=O)[C@H](C2CCN(C)CC2)C1 | inactive
c1cncc(CNc2cc(-c3cnc4ccccc4n3)c3cc[nH]c3n2)c1 | inactive
NC(=O)C1CCCN(CCNc2cc(-c3ccccc3)nc3ccnn23)C1 (centres undefined) | inactive
CCCS(=O)(=O)N1CCC(Cc2nc(-c3cccnc3)n[nH]2)C1 (centres undefined) | inactive
C[S+](=O)([O-])Nc1cccc(-c2cc(-c3cccnc3)c3cncn3c2)c1 | inactive
O=C1CC(C(=O)O)C2(CCN(c3cc(C4CC4)ncn3)CC2)N1 (centres undefined) | inactive
Cn1cc(C(NC(=O)c2ccc3c(c2)ncn3CCO)C2CC(O)C2)cn1 (centres undefined) | inactive
Cn1ccc2c(C(=O)NCCc3cnc[nH]3)nc(-c3cccnc3)cc21 | inactive
CCCN1CC2(CCN(C(=O)c3ccc(C)nc3)CC2)CC1C(=O)O (centres undefined) | inactive
Oc1ccccc1CN1CCOC[C@H]1c1ncc(-c2cccc(Cl)c2)[nH]1 | inactive
N[C@@H](Cc1cnc[nH]1)C(=O)NCc1cccnc1Oc1ccc(F)cc1F | inactive
CN(Cc1cc(-c2cccs2)n[nH]1)C(=O)c1cn(CCN)nn1 | inactive
Cc1noc2c(-c3cccnc3)cc(-c3cccs3)nc12 | inactive
Nc1ccc(-c2ccc(OCCn3ccnc3)cc2)cn1 | inactive
O=S(=O)(c1ccc(F)cc1)N1CCCC(Cc2noc(-c3cnccn3)n2)C1 (centres undefined) | inactive
O=C(c1ccccc1)N1CCN2C(=O)N(Cc3ccccc3)C(=O)[C@H]2C1 | inactive
Cn1c(CO[C@H]2CN(C(=O)c3cccnc3)C[C@H]2F)nc2ccccc21 | inactive
